PubChem BioAssay (EPA / NIEHS)
Values joined by “and” are separate entries in the source; they are usually repeats but may differ in a detail not shown here. Equal entries are not always repeated. The source holds several records for some structures; these can differ, active in one and inactive in another. Active and inactive are the calls of the source. How the source made its calls: active means hit-call score of the fitted dose curve at least 0.9, where 1 is the maximum; inactive means score below 0.9.

read-out: Plasminogen activator inhibitor-1 (PAI1), SERPINE1 (gene 5054); test: BSK_MyoF_PAI1: BioMAP Diversity Plus: MyoF Assay for Plasminogen activator inhibitor-1 (PAI1) Biomarker Activity (AID 2284256); details: primary human lung fibroblasts;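 on outcome: PAI-1 protein level measured by ELISA in fibroblast cultures; PAI-1 read 24 h after compound addition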
In short: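 Primary human lung fibroblasts are dosed and incubated 24 h. PAI-1 is then measured by ELISA, while parallel cultures undergo SRB staining for overt cytotoxicity. Increases over DMSO define activity.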

| SMILES | outcome | AC50 |
| --- | --- | --- |
| CC(C)(C)C(=O)CC(=O)C(F)(F)C(F)(F)C(F)(F)F | inactive |  |
| O=C(O)C(F)(F)C(F)(F)OC(F)(F)F | inactive |  |
| OCC(F)(F)C(F)(F)C(F)(F)C(F)(F)C(F)(F)C(F)(F)F | inactive |  |
| FC(F)(F)C(F)(F)C(F)(F)C(F)(F)C(F)(F)C(F)(F)C(F)(F)Br | inactive |  |
| C=C(C)C(=O)OCC(F)(F)C(F)(F)C(F)(F)F | inactive |  |
| OCC(F)(F)C(F)(F)C(F)(F)C(F)(F)C(F)(F)C(F)F | inactive |  |
| C=CC(F)(F)C(F)(F)C(F)(F)C(F)(F)C(F)(F)C(F)(F)C(F)(F)C(F)(F)F | inactive |  |
| Cc1ccc(S(=O)(=O)OCC(F)(F)C(F)(F)C(F)(F)C(F)(F)C(F)(F)C(F)F)cc1 | inactive |  |
| N=C(N)C(F)(F)C(F)(F)C(F)(F)C(F)(F)C(F)(F)C(F)(F)C(F)(F)F | inactive |  |
| CCO[Si](CCC(F)(F)C(F)(F)C(F)(F)C(F)(F)C(F)(F)C(F)(F)F)(OCC)OCC | inactive |  |
| FC(F)(F)C(F)(F)CNCC(F)(F)C(F)(F)F | inactive |  |
| C=CC(=O)OCC(F)(F)C(F)(F)C(F)(F)C(F)(F)COC(=O)C=C |  | 15.4 µM (active) and 16.7 µM (active) |
| FC(F)(F)C(F)(F)C(F)(F)C(F)(F)C(F)(F)C(F)(F)CC1CO1 (configuration not stated) | inactive |  |
| OCCCC(F)(F)C(F)(F)C(F)(F)F | inactive |  |
| O=C(Cl)C(F)(F)C(F)(F)C(F)(F)C(F)(F)C(F)(F)C(F)(F)C(F)(F)C(F)(F)F | inactive | 30 µM (active) |
| O=C(O)C(F)(F)C(F)(F)C(F)(F)C(F)(F)C(F)(F)C(F)(F)C(F)(F)C(F)(F)Cl |  | 48.2 µM (active) and 48.5 µM (active) |
| FC(F)(F)C(F)(F)C(F)(F)C(F)(F)C(F)(F)CCI | inactive |  |

| SMILES | outcome | AC50 |
| --- | --- | --- |
| O=C(O)C(F)(F)C(F)(F)C(F)(F)C(F)(F)C(F)(F)C(F)(F)C(F)(F)C(F)(F)C(F)(F)C(F)F | inactive | 23.6 µM (active) |
| O=P(O)(O)OCCC(F)(F)C(F)(F)C(F)(F)C(F)(F)C(F)(F)C(F)(F)F | inactive |  |
| FC(F)(Br)C(F)(F)C(F)(F)C(F)(F)C(F)(F)C(F)(F)Br | inactive |  |
| OCC(F)(F)C(F)(F)C(F)(F)F | inactive |  |
| O=C(O)C(F)(F)C(F)(F)C(F)(F)C(F)(F)C(F)(F)C(F)(F)C(F)(F)C(F)(F)C(F)(F)C(F)(F)C(F)(F)C(F)(F)F | inactive |  |
| O=S(=O)(OCC(F)F)C(F)(F)F | inactive |  |
| FC(F)(F)C(F)(F)C(F)(F)CI | inactive |  |
| FC(F)(I)C(F)(F)C(F)(F)C(F)(F)I |  | 55.6 µM (active) and 46 µM (active) and 56.7 µM (active) |
| FC(F)(F)C(F)(F)C(F)(F)C(F)(F)C(F)(F)C(F)(F)C(F)(F)I | inactive |  |
| OCCCC(F)(F)C(F)(F)C(F)(F)C(F)(F)C(F)(F)C(F)(F)C(F)(F)F |  | 51.2 µM (active) and 52.2 µM (active) |
| COC(=O)CCC(F)(F)C(F)(F)C(F)(F)C(F)(F)F | inactive |  |
| OCC(F)(F)C(F)(F)C(F)(F)C(F)F | inactive |  |
| FC1CC(F)(F)C(F)(F)C1(F)F (configuration not stated) | inactive |  |
| O=C(O)C(F)(F)C(F)(F)C(F)(F)C(F)(F)F | inactive |  |
| O=S(=O)(O)C(F)(F)C(F)(F)C(F)(F)C(F)(F)C(F)(F)C(F)(F)C(F)(F)F | inactive |  |
| O=C(CC(=O)C(F)(F)C(F)(F)F)C(F)(F)F | inactive |  |

read-out: CD69, CD69 (gene 969); test: BSK_IMphg_CD69: BioMAP Diversity Plus: IMphg Assay for CD69 Biomarker Activity (AID 2284257); details: primary human endothelial cells with macrophages
In short: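 Readout is ELISA for CD69 in primary human venular endothelial cell/macrophage co-culture, taken at 24 h post-dosing. SRB staining of parallel cultures gauged overt cytotoxicity; signal increase versus DMSO defined activity.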

| SMILES | outcome | AC50 |
| --- | --- | --- |
| CC(C)(C)C(=O)CC(=O)C(F)(F)C(F)(F)C(F)(F)F | inactive |  |
| O=C(O)C(F)(F)C(F)(F)OC(F)(F)F | inactive |  |
| OCC(F)(F)C(F)(F)C(F)(F)C(F)(F)C(F)(F)C(F)(F)F | inactive |  |
| FC(F)(F)C(F)(F)C(F)(F)C(F)(F)C(F)(F)C(F)(F)C(F)(F)Br | inactive |  |
| C=C(C)C(=O)OCC(F)(F)C(F)(F)C(F)(F)F | inactive |  |
| OCC(F)(F)C(F)(F)C(F)(F)C(F)(F)C(F)(F)C(F)F | inactive |  |
| C=CC(F)(F)C(F)(F)C(F)(F)C(F)(F)C(F)(F)C(F)(F)C(F)(F)C(F)(F)F | inactive |  |
| Cc1ccc(S(=O)(=O)OCC(F)(F)C(F)(F)C(F)(F)C(F)(F)C(F)(F)C(F)F)cc1 | inactive |  |
| N=C(N)C(F)(F)C(F)(F)C(F)(F)C(F)(F)C(F)(F)C(F)(F)C(F)(F)F | inactive |  |
| CCO[Si](CCC(F)(F)C(F)(F)C(F)(F)C(F)(F)C(F)(F)C(F)(F)F)(OCC)OCC | inactive | 0.26 µM (active) |
| FC(F)(F)C(F)(F)CNCC(F)(F)C(F)(F)F | inactive |  |
| C=CC(=O)OCC(F)(F)C(F)(F)C(F)(F)C(F)(F)COC(=O)C=C |  | 30 µM (active) |
| FC(F)(F)C(F)(F)C(F)(F)C(F)(F)C(F)(F)C(F)(F)CC1CO1 (configuration not stated) | inactive |  |
| OCCCC(F)(F)C(F)(F)C(F)(F)F | inactive |  |
| O=C(Cl)C(F)(F)C(F)(F)C(F)(F)C(F)(F)C(F)(F)C(F)(F)C(F)(F)C(F)(F)F |  | 55.1 µM (active) and 33.8 µM (active) and 45.9 µM (active) |
| O=C(O)C(F)(F)C(F)(F)C(F)(F)C(F)(F)C(F)(F)C(F)(F)C(F)(F)C(F)(F)Cl |  | 41.5 µM (active) and 30 µM (active) |
| FC(F)(F)C(F)(F)C(F)(F)C(F)(F)C(F)(F)CCI | inactive |  |

| SMILES | outcome | AC50 |
| --- | --- | --- |
| O=C(O)C(F)(F)C(F)(F)C(F)(F)C(F)(F)C(F)(F)C(F)(F)C(F)(F)C(F)(F)C(F)(F)C(F)F | inactive | 30 µM (active) |
| O=P(O)(O)OCCC(F)(F)C(F)(F)C(F)(F)C(F)(F)C(F)(F)C(F)(F)F | inactive |  |
| FC(F)(Br)C(F)(F)C(F)(F)C(F)(F)C(F)(F)C(F)(F)Br | inactive |  |
| OCC(F)(F)C(F)(F)C(F)(F)F | inactive |  |
| O=C(O)C(F)(F)C(F)(F)C(F)(F)C(F)(F)C(F)(F)C(F)(F)C(F)(F)C(F)(F)C(F)(F)C(F)(F)C(F)(F)C(F)(F)F | inactive |  |
| O=S(=O)(OCC(F)F)C(F)(F)F | inactive |  |
| FC(F)(F)C(F)(F)C(F)(F)CI | inactive |  |
| FC(F)(I)C(F)(F)C(F)(F)C(F)(F)I | inactive | 10.1 µM (active) |
| FC(F)(F)C(F)(F)C(F)(F)C(F)(F)C(F)(F)C(F)(F)C(F)(F)I | inactive |  |
| OCCCC(F)(F)C(F)(F)C(F)(F)C(F)(F)C(F)(F)C(F)(F)C(F)(F)F | inactive | 50 µM (active) |
| COC(=O)CCC(F)(F)C(F)(F)C(F)(F)C(F)(F)F | inactive |  |
| OCC(F)(F)C(F)(F)C(F)(F)C(F)F | inactive |  |
| FC1CC(F)(F)C(F)(F)C1(F)F (configuration not stated) | inactive |  |
| O=C(O)C(F)(F)C(F)(F)C(F)(F)C(F)(F)F | inactive |  |
| O=S(=O)(O)C(F)(F)C(F)(F)C(F)(F)C(F)(F)C(F)(F)C(F)(F)C(F)(F)F | inactive |  |
| O=C(CC(=O)C(F)(F)C(F)(F)F)C(F)(F)F | inactive |  |
